What all share (experiment): NCI-60 one-dose screen, 48 h (100 = growth as untreated, 0 = no growth, -100 = all killed)
In one assay the test system is HCT-15 colon. The note with it: 10 µM.
The subject of a further assay is HT29 colon. The note with it: 10 µM.
A further assay has as its system SNB-75 CNS. The note with it: 10 µM.
A further assay has as its system SNB-19 CNS. The note with it: 10 µM.
A further assay has as its system U251 CNS. The note with it: 10 µM.
The subject of another assay is PC-3 prostate. The note with it: 10 µM.
The next assay relates to SK-MEL-5 melanoma. The note with it: 10 µM.
The subject of a further assay is UACC-62 melanoma. The note with it: 10 µM unless noted.
The subject of another assay is LOX IMVI melanoma. The note with it: 10 µM.
The next assay concerns SK-MEL-28 melanoma. The note with it: 10 µM.

Each structure is given as a SMILES string. This is part of a sample that, as a whole, favours compounds with a hit. Of some 83,000 tested, about 20% had one in any assay.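 Each cell line was grown in a 96-well plate and treated with one concentration of compound for 48 hours. Values below 10 were considered active.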 A number with no mark means an inactive call. Calls of active or inactive are those of the source.

With `C/C(=N\O)C1(O)CCCCC1`, the growth is 93.6% with HCT-15 colon; 110% in the assay with HT29 colon; 91.7% in the assay on SNB-75 CNS; 105% in the assay with SNB-19 CNS; 95.1% in the assay with U251 CNS; 129% with PC-3 prostate. In addition, the growth in the assay with SK-MEL-5 melanoma is 87.9%; with UACC-62 melanoma it was 59.2%; with LOX IMVI melanoma it was 98.8%; with SK-MEL-28 melanoma, 114%.

Turning to `CCOc1ccccc1/C=N/Nc1nc2ccccc2o1`, the growth with HCT-15 colon was 76.3%; in the assay on HT29 colon it was 110%; in the assay with SNB-75 CNS it was 83.9%; in the assay with SNB-19 CNS it was 100%; with U251 CNS, 105%; in the assay on PC-3 prostate, 85.8%. Further, the growth with SK-MEL-5 melanoma is 97.7%; in the assay with UACC-62 melanoma, 82.6%; with LOX IMVI melanoma it was 94.1%; in the assay with SK-MEL-28 melanoma, 100%.

As for `CN1C(=O)CN2CCc3ccccc3C2c2cc(Cl)ccc21` (stereo not given), the growth in the assay with HCT-15 colon was 89.7%; in the assay with HT29 colon it was 108%; in the assay on SNB-75 CNS, 96.1%; in the assay on SNB-19 CNS, 96.7%; with U251 CNS, 103%; in the assay with PC-3 prostate, 94.7%. Besides, the growth was 91.5% with SK-MEL-5 melanoma, 78.7% with UACC-62 melanoma, 94.7% in the assay on LOX IMVI melanoma and -89.5% (active) with SK-MEL-28 melanoma.

Consider `CCc1ccc(/C(C#N)=C/C=C/c2ccccc2)cc1`, for which the growth in the assay on HCT-15 colon is 38.7%; in the assay on HT29 colon, -5.6% (active); in the assay on SNB-75 CNS, 0.0202% (active); with SNB-19 CNS, 59.5%; with U251 CNS it was 21.3%; with PC-3 prostate, 19%. Also, the growth in the assay on SK-MEL-5 melanoma was 9.25% (active); in the assay on UACC-62 melanoma, 29.6%; in the assay on LOX IMVI melanoma, 44%; with SK-MEL-28 melanoma it was 51.8%.

As to `COC(=O)/C=C/C(=O)NC(N)=O`, the growth was 96.3% in the assay with HCT-15 colon; 102% in the assay with HT29 colon; 76.2% with SNB-75 CNS; 104% in the assay with SNB-19 CNS; 96.8% in the assay with U251 CNS; 96.5% in the assay on PC-3 prostate. The growth in the assay with SK-MEL-5 melanoma is 104%; in the assay on UACC-62 melanoma, 101%; in the assay on LOX IMVI melanoma, 97.1%; in the assay with SK-MEL-28 melanoma it was 97.8%.

In the case of `CCOc1ccc(Br)cc1/C=N\N=C\c1cc(Br)ccc1OCC`, the growth in the assay with HCT-15 colon was 109%; in the assay with HT29 colon it was 107%; in the assay on SNB-75 CNS, 98.5%; in the assay with SNB-19 CNS, 117%; in the assay on U251 CNS, 103%; with PC-3 prostate it was 93.8%. Besides, the growth in the assay with SK-MEL-5 melanoma is 109%; with UACC-62 melanoma it was 104%; in the assay on LOX IMVI melanoma it was 105%; in the assay on SK-MEL-28 melanoma it was 115%.

For `S=C(Nc1ccccc1)N1CCCCC1`, the growth with HCT-15 colon is 105%; with HT29 colon, 102%; in the assay on SNB-75 CNS, 99.5%; in the assay with SNB-19 CNS, 111%; in the assay with U251 CNS, 96.2%; in the assay with PC-3 prostate, 96.4%. Further, the growth is 97% in the assay with SK-MEL-5 melanoma, 90.5% in the assay on UACC-62 melanoma, 96.6% in the assay on LOX IMVI melanoma and 103% in the assay with SK-MEL-28 melanoma.

Turning to `O=C1c2ccccc2C(=O)c2c1ccc(C(=O)O)c2[N+](=O)[O-]`, the growth is 105% in the assay with HCT-15 colon; 93.8% in the assay on HT29 colon; 91.2% with SNB-75 CNS; 109% in the assay with SNB-19 CNS; 99.6% in the assay on U251 CNS; 94.8% in the assay with PC-3 prostate. Further, the growth with SK-MEL-5 melanoma is 109%; in the assay on UACC-62 melanoma it was 106%; in the assay with LOX IMVI melanoma, 88.4%; with SK-MEL-28 melanoma it was 101%.

Consider `CCCOC(=O)C(O)c1ccccc1` (stereo not given), for which the growth with HCT-15 colon was 97.5%; in the assay on HT29 colon it was 103%; in the assay on SNB-75 CNS, 96.7%; with SNB-19 CNS it was 107%; in the assay with U251 CNS, 115%; in the assay on PC-3 prostate, 101%. Besides, the growth with SK-MEL-5 melanoma is 104%; with UACC-62 melanoma, 98.2%; in the assay with LOX IMVI melanoma, 104%; in the assay with SK-MEL-28 melanoma, 116%.

With `Cc1ccccc1N=C(c1ccccc1)C1C(=O)c2ccccc2C1=O`, the growth in the assay with HCT-15 colon is 58.7%; in the assay with HT29 colon it was 75.9%; in the assay with SNB-75 CNS it was 90%; with SNB-19 CNS it was 97.1%; in the assay on U251 CNS, 87.7%; in the assay with PC-3 prostate, 59.8%. The growth with SK-MEL-5 melanoma was -0.209% (active); in the assay with UACC-62 melanoma, 63.1%; in the assay on LOX IMVI melanoma, 85.9%; in the assay with SK-MEL-28 melanoma it was 89.4%.

In the case of `N#CCCc1ccc(O)cc1`, the growth with HCT-15 colon is 95.1%; with HT29 colon, 108%; in the assay on SNB-75 CNS, 88.3%; in the assay with SNB-19 CNS it was 110%; in the assay with U251 CNS, 96.9%; with PC-3 prostate it was 102%. The growth in the assay on SK-MEL-5 melanoma was 105%; in the assay on UACC-62 melanoma it was 102%; in the assay on LOX IMVI melanoma, 107%; in the assay with SK-MEL-28 melanoma, 105%.

For `Cc1ccc(Cl)cc1NC(=O)N(C)CCO`, the growth is 110% in the assay on HCT-15 colon; 133% in the assay on HT29 colon; 126% in the assay with SNB-75 CNS; 101% in the assay with SNB-19 CNS; 102% in the assay on U251 CNS; 96% in the assay on PC-3 prostate. The growth in the assay with SK-MEL-5 melanoma is 101%; with UACC-62 melanoma, 109%; in the assay with LOX IMVI melanoma, 107%; in the assay with SK-MEL-28 melanoma, 145%.

For the molecule `O=C(O)c1cccc([N+](=O)[O-])c1`, the growth was 108% with HCT-15 colon; 111% in the assay on HT29 colon; 94.3% with SNB-75 CNS; 106% in the assay on SNB-19 CNS; 95.7% in the assay on U251 CNS; 93.1% in the assay with PC-3 prostate. Further, the growth with SK-MEL-5 melanoma was 107%; in the assay on UACC-62 melanoma it was 101%; with LOX IMVI melanoma, 99.2%; with SK-MEL-28 melanoma, 112%.

Regarding `O=c1cc(-c2ccccc2)nc2cc(-c3ccco3)[nH]n12`, the growth was 67.8% with HCT-15 colon; 102% with HT29 colon; 79.4% in the assay with SNB-75 CNS; 95.8% in the assay on SNB-19 CNS; 90.5% in the assay on U251 CNS; 78.7% with PC-3 prostate. Besides, the growth in the assay with SK-MEL-5 melanoma was 83.1%; in the assay on UACC-62 melanoma, 67.8%; with LOX IMVI melanoma, 86.1%; with SK-MEL-28 melanoma it was 88.6%.

In the case of `Cc1cc(O)ccc1O`, the growth with HCT-15 colon was 108%; in the assay with HT29 colon, 114%; in the assay on SNB-75 CNS, 114%; with SNB-19 CNS, 112%; in the assay with U251 CNS it was 107%; with PC-3 prostate it was 97.7%. For the same molecule, the growth with SK-MEL-5 melanoma was 88.6%; in the assay on UACC-62 melanoma, 80.8%; with LOX IMVI melanoma it was 92.5%; with SK-MEL-28 melanoma, 108%.

The record behind these values is PubChem BioAssay (NCI).
